Test results: PubChem BioAssay (NCI)
Compounds without any hit were thinned out: in the full panel of roughly 83,000, 20% have a hit.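 Cell lines were cultured in 96-well plates, exposed to a single compound concentration, and assessed for percent growth 48 hours later.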 Unmarked numbers belong to inactive results. The source made the active and inactive calls. How the source made its calls: active means growth percent below 10; inactive means the rest. Where a SMILES comes first, the peptide text is derived from it. [ ]: non-standard residue; d: D form. ξ: configuration not given here. ξD = NC(CC(=O)O)C(=O)O

Tests used:
Assay in all cases: NCI-60 one-dose screen, 48 h (100 = growth as untreated, 0 = no growth, -100 = all killed)
Details in all cases: 10 µM unless noted
RPMI-8226 leukemia = system: RPMI-8226 leukemia
OVCAR-8 ovarian = system: OVCAR-8 ovarian
OVCAR-5 ovarian = system: OVCAR-5 ovarian
OVCAR-4 ovarian = system: OVCAR-4 ovarian
SK-OV-3 ovarian = system: SK-OV-3 ovarian
IGROV1 ovarian = system: IGROV1 ovarian
OVCAR-3 ovarian = system: OVCAR-3 ovarian
HS 578T breast = system: HS 578T breast
NCI/ADR-RES ovarian = system: NCI/ADR-RES ovarian

SMILES	growth (RPMI-8226 leukemia)	growth (OVCAR-8 ovarian)	growth (OVCAR-5 ovarian)	growth (OVCAR-4 ovarian)	growth (SK-OV-3 ovarian)	growth (IGROV1 ovarian)	growth (OVCAR-3 ovarian)	growth (HS 578T breast)	growth (NCI/ADR-RES ovarian)
Cc1nc([N+](=O)[O-])c(Sc2nncc(-c3ccccc3)n2)n1C	62.5%	89.4%	79.7%	83.7%	109%	89.7%	78.5%	99.1%	81.3%
CCOC(=O)C1=C(C(=O)c2ccccc2)C(c2cccc([N+](=O)[O-])c2)C(C(=O)c2ccccc2)=C(C(=O)OCC)N1	32.8%	96.8%	87.7%	92.2%	96.8%		96.1%	90.1%	90.9%
NC(=S)N/N=C\c1nccc2c(N)cccc12	15.5%	15.8%	48%	40.7%	16.6%	10.9%	42.6%	57.6%	10.8%
Nc1cccc2cccc([N+](=O)[O-])c12		108%	113%	94.8%	103%	118%	124%	103%	103%
CN1CSC(=S)N(Cc2ccccc2)C1	31.4%	97.8%	103%	112%	114%	92.9%	65%	108%	102%
CCCCCCCCCCCC[N+]1(CCCCCCCCCCCC)CCCC(C)C1 (stereo not drawn)		-92.1% (active)	-98.3% (active)	-86.3% (active)	-96.2% (active)		-88.7% (active)	-40.8% (active)	19.6%
NCC(=O)NC(CC(=O)O)C(=O)O (stereo not drawn) (H-Gly-[ξD]-OH)	111%	107%	107%	104%	108%	107%	125%	99%	104%
CCC1C[N+]2=C(c3cc(OC)c(OC)cc3CC2)c2c1cc1n2CCc2cc(OC)c(OC)cc2-1 (stereo not drawn)	11.6%	32.4%	79.7%	14.7%	94.9%		10%	42.4%	101%
CCc1oc2ccccc2c1C(=O)c1cc(Br)c(O)c(Br)c1	34.7%	79.2%	124%	67%	95.8%	72.2%	58.2%		44.1%
CCc1cccc(CC)c1N1C(=O)C=CC1=O		112%	116%	111%	121%		97%	108%	118%
CCOC(=O)c1[nH]c(C#N)c(C(=O)OCC)c1C		94.8%	102%	97.7%	117%	101%	114%	124%	106%
Cc1ccc2c(c1)sc(-c1ccc(N(C)C)cc1)[n+]2C		16.3%	14.4%	20.3%	-14.2% (active)		-14.8% (active)	20.3%	81.3%
CCN(CC)c1ccc(/C=C\C(=O)c2ccc(NC(C)=O)cc2)cc1	76.9%	76%	68.5%	90.6%	69.2%	75.5%	104%	55.1%	37.9%
CC1C(c2ccccc2)OCCN1C(=S)Nc1ccc(S(=O)(=O)N2CCCCC2)cc1 (stereo not drawn)	80.4%		87.9%	106%	110%	106%	114%	85.8%	92.4%
CN(C)CC(C)(CN(C)C)C(=O)/C=C/c1c(Cl)cccc1Cl	-4.62% (active)	-26.2% (active)	53.1%	62.2%	91.9%		-31.3% (active)	71.9%	-29.7% (active)
O=C(/C=C/c1ccccc1)c1ccccc1O	26.6%	87.7%	91.1%	87.6%	107%	76.5%	89%	94.7%	93.8%
CN(C)c1ccc(/C=C/c2nccc3ccccc23)cc1	72%	87.9%	89.4%	103%	99.2%	78.5%	81.6%	94.1%	78.4%
O=C(c1ccc(O)c(Br)c1)c1ccc(O)c(Br)c1	99.5%	106%	110%	103%	116%	114%	114%	113%	105%
CCCCCCCCCCCC[n+]1ccccc1 (tested in a mixture with another compound)	-56.2% (active)	-30.2% (active)	-22.6% (active)	4% (active)	-18.4% (active)		-63.1% (active)	-28.7% (active)	55.3%
COc1cc(NC(=O)C2=C(C)NC(C)=C(C(=O)Nc3cc(OC)c(Cl)cc3OC)C2c2cccc([N+](=O)[O-])c2)c(OC)cc1Cl	25.6%	38.3%	34.4%	39.4%	52.1%	11.4%	32.3%	8.61% (active)	22%
Cc1cc2nc(CC(=O)c3ccncc3)c(=O)[nH]c2cc1C	103%	102%	97.2%	93.8%	104%	105%	112%	66.8%	96.8%
CCOc1cc(F)c([N+](=O)[O-])cc1[N+](=O)[O-]	24.2%	19.6%	77.9%	46.9%	99.3%		46.7%	90.6%	11.8%
CCCCCCCCC(=O)OCCCC(CCC(CCC1CCCO1)OC(=O)CCCCCCCC)OC(=O)CCCCCCCC (stereo not drawn)	112%	103%	99.5%	102%	96.4%	107%	110%	97.1%	103%
COc1ccc2nc3cc([N+](=O)[O-])ccc3c(NNc3ccccc3)c2c1	62.1%	81.7%		72.8%	71.9%	88.2%	72.6%		84.6%
Cc1cc(C(=O)c2ccc(Cl)cc2)ccc1O	73.3%	85.9%	99%	79.2%	110%	117%	98.8%	116%	92.2%
COc1cccc2c1C(=O)c1c(O)c3c(c(O)c1C2=O)C[C@@](O)(C(=O)CO)C[C@@H]3OC1CC(OC(C)=O)C(OC(C)=O)C(C)O1 (stereo partly drawn)	-43.5% (active)	0.76% (active)	1.32% (active)	-4.7% (active)	-10.4% (active)		-41.2% (active)	-10.9% (active)	2.46% (active)
CC(C)(C)c1ccc(CCO)cc1	112%	95.8%	91.4%	99.4%	100%		116%	135%	101%
O=C(Cc1nc2cc(Cl)c(Cl)cc2nc1CC(=O)c1ccccc1)c1ccccc1	25.7%	73.3%	77.5%	74.4%	77.4%	61%	81.5%	58.8%	74.6%
